# According to PubChem BioAssay (EPA / NIEHS):
# Where “and” joins values, the source holds several entries; their conditions need not be identical. Equal entries are not always repeated. Results filed as inconclusive are left out. The source holds several records for some structures; these can differ, active in one and inactive in another. Calls of active or inactive are those of the source. The calls were made as follows, unless noted: active = hit-call score of the fitted dose curve at least 0.9, where 1 is the maximum; inactive = score below 0.9.
# What was measured:
# [1] = APR_HepG2_CellCycleArrest_24hr: Apredica 24-hour HepG2 Assay for Cell Cycle Arrest (AID 2282905); conditions: imaging, actives raise or lower the signal;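 also: cell cycle arrest scored as ratio of 2N to 4N nuclear DNA content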
# Summary of the method: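 Step one: dose HepG2 with test compounds, 0.39–200 uM, 0.5% DMSO, 24 hr. Step two: fix, permeabilize, stain nuclei with Hoechst 33342. Step three: image six fields per well at 20x, quantify DNA content, fit bidirectionally relative to DMSO.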
# [2] = APR_HepG2_NuclearSize_24hr: Apredica 24-hour HepG2 Assay for Nuclear Size (AID 2282907); conditions: high-content imaging, actives raise or lower the signal
# Summary of the method: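 After fixation and permeabilization, 24-hr-treated HepG2 cells were stained with Hoechst 33342 and imaged on an ArrayScan (20x). Doses spanned 0.39–200 uM in duplicate. Nuclear diameter changes in either direction were fitted relative to 0.5% DMSO controls.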
# [3] = APR_HepG2_CellLoss_24hr: Apredica 24-hour HepG2 Assay for Cell Loss (AID 2282908); conditions: high-content imaging;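 also: fit in both directions so a hit may be cell loss or gain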
# Summary of the method: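 Duplicate wells received compound at ten concentrations (0.39–200 uM; final DMSO 0.5% v/v). After fixation with formaldehyde, nuclei stained with Hoechst 33342 were imaged at 20x. Loss or gain of cell count was fitted relative to DMSO controls.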
# [4] = APR_HepG2_MicrotubuleCSK_24hr: Apredica 24-hour HepG2 Assay for Microtubule CSK Stabilty (AID 2282909); conditions: HepG2 microtubule cytoskeleton imaging, actives raise or lower the signal
# Summary of the method: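 Microtubule stability is scored from tubulin immunofluorescence in fixed HepG2 cells imaged at 20x. Cells receive ten compound concentrations up to 200 uM for 24 h; taxol and DMSO serve as positive and negative controls.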
# [5] = APR_HepG2_MitoticArrest_24hr: Apredica 24-hour HepG2 Assay for Mitotic Arrest (AID 2282910); conditions: high-content imaging, actives raise or lower the signal
# Summary of the method: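 HepG2, 24 hr dosing, 0.39–200 uM, 0.5% DMSO final. Formaldehyde-fixed, Triton-permeabilised, anti-phospho-histone H3 plus Hoechst. ArrayScan imaging at 20x; bidirectional fit vs DMSO baseline.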
# [6] = APR_HepG2_MitoMembPot_24hr: Apredica 24-hour HepG2 Assay for Mitochondrial Membrane Potential (AID 2282911); conditions: imaging, actives raise or lower the signal
# Summary of the method: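 HepG2 human liver cells were exposed 24 hr to compounds at 0.39–200 uM (final DMSO 0.5% v/v) in duplicate. MitoTracker Red CMXRos (250 nM, 30 min) was loaded before formaldehyde fixation; fluorescence was imaged by ArrayScan HCS and fitted bidirectionally versus DMSO.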
# [7] = APR_HepG2_MitoMass_24hr: Apredica 24-hour HepG2 Assay for Mitochondrial Mass (AID 2282912); conditions: high-content imaging, actives raise or lower the signal
# Summary of the method: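 Readout: fluorescence of MitoTracker Red CMXRos (250 nM, added 30 min pre-fixation) in fixed HepG2 cells imaged by HCS. Exposure lasted 24 hr at 0.39–200 uM; increases and decreases were both fitted relative to DMSO.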
# [8] = APR_HepG2_p53Act_24hr: Apredica 24-hour HepG2 Assay for p53 Activation (AID 2282913); conditions: high-content imaging, actives raise or lower the signal;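 also: p53 protein immunofluorescence averaged per cell in HepG2 with Hoechst nuclei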
# Summary of the method: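 HepG2 cells exposed 24 hr to compounds at 0.39–200 uM (10 concentrations, duplicate), final DMSO 0.5% v/v. After formaldehyde fixation and Triton permeabilization, p53 was immunolabeled (sheep anti-p53, Cy5 secondary) with Hoechst 33342 nuclear counterstain, then imaged by high-content fluorescence microscopy.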
# [9] = APR_HepG2_CellCycleArrest_72hr: Apredica 72-hour HepG2 Assay for Cell Cycle Arrest (AID 2282914); conditions: high-content imaging, actives raise or lower the signal
# Summary of the method: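 HepG2 cells were exposed to compounds at 0.39–200 uM (0.5% v/v DMSO final, duplicates) for 72 hr, fixed in 3.7% formaldehyde, permeabilized and stained with Hoechst 33342. Nuclear DNA content was quantified by high-content imaging; gain or loss of signal was fitted bidirectionally against DMSO.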
# [10] = APR_HepG2_CellLoss_72hr: Apredica 72-hour HepG2 Assay for Cell Loss (AID 2282915); conditions: high-content imaging
# Summary of the method: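 HepG2 cells exposed 72 h to compound at 0.39–200 uM (10 concentrations, duplicate) in 0.5% DMSO. Fixed with 3.7% formaldehyde and Hoechst 33342-stained. Imaged at 20x; nuclear count gives cell number, fitted bidirectionally versus DMSO.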
# [11] = APR_HepG2_P-H2AX_72hr: Apredica 72-hour HepG2 Assay for H2AX Phosphorylation (AID 2282916); conditions: imaging, actives raise or lower the signal;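 also: phospho-histone H2A.x immunostain intensity per cell marking DNA damage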
# Summary of the method: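 Phospho-H2A.x imaging endpoint in HepG2 after 72 hr compound exposure (0.39–200 uM, duplicate wells). Activity derived by bidirectional curve fitting with DMSO as baseline.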
# [12] = APR_HepG2_MitoMembPot_72hr: Apredica 72-hour HepG2 Assay for Mitochondrial Membrane Potential (AID 2282917); conditions: imaging, actives raise or lower the signal
# Summary of the method: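 HepG2 cells dosed 72 hr with compound at 0.39–200 uM in duplicate, 0.5% v/v DMSO final. Mitochondria stained with 250 nM MitoTracker Red CMXRos for 30 min before formaldehyde fixation, imaged by high-content fluorescence; bidirectional fit versus DMSO.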
# [13] = APR_HepG2_MitoticArrest_72hr: Apredica 72-hour HepG2 Assay for Mitotic Arrest (AID 2282918); conditions: high-content imaging, actives raise or lower the signal
# Summary of the method: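 HepG2 cells were exposed for 72 hr to compound at 0.39–200 uM (10 concentrations, duplicate) in 0.5% v/v DMSO, fixed in 3.7% formaldehyde, immunostained for phospho-histone H3 with Hoechst 33342 and imaged by high-content fluorescence; bidirectional fits versus DMSO.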
# [14] = APR_HepG2_MicrotubuleCSK_72hr: Apredica 72-hour HepG2 Assay for Microtubule CSK Stabilty (AID 2282919); conditions: HepG2 microtubule cytoskeleton, high-content imaging, actives raise or lower the signal
# Summary of the method: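 HepG2, 72 hr cmpd exposure, 0.39–200 uM (10 pts, duplicate), 0.5% DMSO. 3.7% formaldehyde fix, 0.5% Triton perm, anti-alpha-tubulin/Cy5 plus Hoechst. HCS fluorescence intensity; bidirectional fit vs DMSO baseline; taxol as positive control.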
# [15] = APR_HepG2_P-H2AX_24hr: Apredica 24-hour HepG2 Assay for H2AX Phosphorylation (AID 2282920); conditions: high-content imaging, actives raise or lower the signal
# Summary of the method: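 HepG2 human liver cells were exposed for 24 hr to compounds at 0.39–200 uM in duplicate, with 0.5% v/v DMSO final. Fixed cells were immunostained for phospho-histone H2A.x plus Hoechst 33342, imaged by HCS fluorescence, and fitted bidirectionally against DMSO.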
# [16] = APR_HepG2_StressKinase_72hr: Apredica 72-hour HepG2 Assay for Stress Kinase (AID 2282921); conditions: HepG2 stress kinase (phospho-c-Jun) imaging, actives raise or lower the signal
# Summary of the method: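 Stress kinase signal reflects nuclear phospho-c-Jun staining in fixed, permeabilized cells exposed 72 h to compound at 0.39–200 uM; DMSO-normalized, fitted for increases or decreases.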
# [17] = APR_HepG2_StressKinase_24hr: Apredica 24-hour HepG2 Assay for Stress Kinase (AID 2282922); conditions: HepG2 stress kinase (phospho-c-Jun) imaging, actives raise or lower the signal
# Summary of the method: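 Read-out: phospho-c-Jun immunofluorescence (Cy3 secondary) quantified by high-content imaging at 20x, nuclei defined by Hoechst 33342. Human HepG2 liver cells dosed 24 hr, 0.39–200 uM, DMSO 0.5% v/v; gain or loss of signal fitted relative to DMSO.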
# [18] = APR_HepG2_p53Act_72hr: Apredica 72-hour HepG2 Assay for p53 Activation (AID 2282923); conditions: high-content imaging, actives raise or lower the signal;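 also: average cellular p53 protein immunofluorescence intensity in HepG2 cells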
# Summary of the method: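 Fixed-cell p53 staining (sheep primary, Cy5 secondary) measured by fluorescence imaging following 72 hr treatment at 0.39–200 uM in 0.5% DMSO; DMSO served as negative control and baseline.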
# [19] = APR_HepG2_MitoMass_72hr: Apredica 72-hour HepG2 Assay for Mitochondrial Mass (AID 2282924); conditions: high-content imaging, actives raise or lower the signal;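 also: MitoTracker Red CMXRos stain intensity per cell imaged as mitochondrial mass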
# Summary of the method: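 Read-out: MitoTracker Red fluorescence intensity from automated imaging (20x, six fields per well) in human HepG2 liver cells. Dosing ran 72 hr, 0.39–200 uM, 0.5% DMSO; bidirectional curve fitting versus DMSO baseline.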
# [20] = ACEA_ER_80hr: ACEA Biosciences xCELLigence Real-Time Cell Analysis on Estrogen Receptor Agonism for Proliferation (AID 2282667; active = hit-call score of the fitted dose curve at least 0.9, where 1 is the maximum); conditions: T47D proliferation, impedance (xCELLigence), 80 h
# Summary of the method: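 T47D human breast cells were seeded on electrode plates, monitored overnight, then exposed continuously to compounds in eight-point 1:4 dilutions from 100 uM (max 0.5% DMSO). Impedance-based growth was read at 80 h, fitted upward relative to DMSO.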
smiles,measurement,setting,value
CC/C(=C(\c1ccccc1)c1ccc(OCCN(C)C)cc1)c1ccccc1,outcome,[1],inactive
same,outcome,[2],inactive
same,AC50,[3],14.5 µM (active) and 17.8 µM (active)
same,AC50,[4],35.4 µM (active) and 44.5 µM (active)
same,AC50,[5],7.3 µM (active) and 6.94 µM (active)
same,AC50,[6],39.2 µM (active) and 24.9 µM (active)
same,AC50,[7],6.38 µM (active) and 7.4 µM (active)
same,AC50,[8],16.1 µM (active) and 11.3 µM (active)
same,AC50,[9],29.4 µM (active)
same,outcome,[9],inactive
same,AC50,[10],13.3 µM (active) and 17.4 µM (active)
same,AC50,[11],53.9 µM (active) and 59 µM (active)
same,AC50,[12],30.7 µM (active)
same,outcome,[12],inactive
same,AC50,[13],9.78 µM (active) and 3.59 µM (active)
same,outcome,[14],inactive
same,AC50,[15],11.6 µM (active) and 19.7 µM (active)
same,AC50,[16],63.4 µM (active) and 100 µM (active)
same,AC50,[17],32.1 µM (active)
same,outcome,[17],inactive
same,AC50,[18],6.04 µM (active)
same,outcome,[18],inactive
same,AC50,[19],152 µM (active)
same,outcome,[19],inactive
CCCCCCCC(=O)N(C)C,outcome,[20],inactive
c1ccc2scnc2c1,outcome,[20],inactive
CC(C)CCCC(C)(C)O,outcome,[20],inactive
C[C@]12CC[C@@H]3c4ccc(O)cc4CC[C@H]3[C@@H]1CC[C@@H]2O,outcome,[1],inactive
same,outcome,[2],inactive
same,AC50,[3],18.7 µM (active)
same,AC50,[4],32.4 µM (active)
same,AC50,[5],22.6 µM (active)
same,outcome,[6],inactive
same,outcome,[7],inactive
same,AC50,[8],25.1 µM (active)
same,outcome,[9],inactive
same,AC50,[10],28.6 µM (active)
same,AC50,[11],30.7 µM (active)
same,outcome,[12],inactive
same,AC50,[13],32.8 µM (active)
same,outcome,[14],inactive
same,AC50,[15],24.5 µM (active)
same,outcome,[16],inactive
same,outcome,[17],inactive
same,AC50,[18],25.6 µM (active)
same,outcome,[19],inactive
CCCC1CCOC(C)S1 (stereo not given),outcome,[20],inactive
CCCCC/C=C\C=C\C(=O)OCC,outcome,[20],inactive
CC(=O)C1C(=O)C=C(C)OC1=O (stereo not given),outcome,[20],inactive
COC(=O)c1ccc(C(=O)OC)cc1,outcome,[20],inactive
CC(C)(C)C1CCC(O)CC1 (stereo not given),outcome,[20],inactive
C=CC(=O)OCC(CO)(COC(=O)C=C)COC(=O)C=C,outcome,[20],inactive
C=C(C)C(=O)OCCC(C)OC(=O)C(=C)C (stereo not given),outcome,[20],inactive
CC1(C)CC(N)CC(C)(CN)C1 (stereo not given),outcome,[20],inactive
CC(=O)OC(C)(C)C1CC=C(C)CC1 (stereo not given),outcome,[20],inactive
CC(=O)OC/C=C(C)/C=C/C=C(C)/C=C/C1=C(C)CCCC1(C)C,outcome,[20],inactive
OCC(F)(OC(F)(F)C(F)(OC(F)(F)C(F)(F)C(F)(F)F)C(F)(F)F)C(F)(F)F (stereo not given),outcome,[20],inactive
CCCCOCCOCCOCCO,outcome,[20],inactive
S=c1[nH][nH]c(=S)s1,AC50,[20],2.68 µM (active)
Cc1cc(O)c(C)c(C)c1O,outcome,[20],inactive
